Several values for one entry are separate records, joined by “and”; a condition that tells them apart may be missing. Identical values can stand only once. Out of some 5,500 compounds screened, about 2,000 (36%) were called active. Inconclusive results (about 18%) are left out. Rule as the data show it: active = normalized growth mostly below about 0.91 (no sharp cut-off); inconclusive = no clear call, values can overlap the other calls; inactive = mostly above about 0.92. The list shows a part of the results.
Experiment: chemical genetic growth profiling, strain panel (AID 1159580);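 also: tested at 20 µM; growth read once vehicle control cultures reached saturation at 30 °C; 1 = growth at the plate median or of vehicle wells; lower values mean less growth of the strain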
Conditions: growth OD

Measured: normalized growth

NCCCNCCSP(=O)(O)O
inactive: S. cerevisiae deletion strains, locus YJR075W, strain HOC1, active compounds read low 1.01 | S. cerevisiae deletion strains, locus YKL009W, strain mrt4, active compounds read low 0.969 | S. cerevisiae deletion strains, locus YKL068W, active compounds read low 0.982 | S. cerevisiae deletion strains, locus YKL085W, strain MDH1 (second series), active compounds read low 0.985 | S. cerevisiae deletion strains, locus YKL085W, strain MDH1, active compounds read low 0.985 | S. cerevisiae deletion strains, locus YKL160W, strain elf1, active compounds read low 0.963 | S. cerevisiae deletion strains, locus YKL190W, strain CNB1, active compounds read low 0.988 | S. cerevisiae deletion strains, locus YKR001C, strain vps1, active compounds read low 0.986 | S. cerevisiae deletion strains, locus YKR026C, strain gcn3, active compounds read low 0.984 | S. cerevisiae deletion strains, locus YKR091W, strain srl3, active compounds read low 0.969 | S. cerevisiae deletion strains, locus YLL001W, strain dnm1, active compounds read low 0.954 | S. cerevisiae deletion strains, locus YLL026W, active compounds read low 0.972 | S. cerevisiae deletion strains, locus YLL041C, strain sdh2, active compounds read low 0.983 | S. cerevisiae deletion strains, locus YLR027C, strain aat2, active compounds read low 0.964 | S. cerevisiae deletion strains, locus YLR039C, strain RIC1, active compounds read low 0.974 | S. cerevisiae deletion strains, locus YLR058C, strain SHM2, active compounds read low 0.989 | S. cerevisiae deletion strains, locus YLR102C, strain apc9, active compounds read low 0.992 | S. cerevisiae deletion strains, locus YLR221C, strain rsa3, active compounds read low 0.952 | S. cerevisiae deletion strains, locus YLR258W, strain gsy2, active compounds read low 0.994 | S. cerevisiae deletion strains, locus YLR262C, strain YPT6 (second series), active compounds read low 0.96 | S. cerevisiae deletion strains, locus YLR262C, strain YPT6, active compounds read low 0.973 | S. cerevisiae deletion strains, locus YLR268W, strain sec22, active compounds read low 0.995 | S. cerevisiae deletion strains, locus YLR320W, strain mms22, active compounds read low 0.961 | S. cerevisiae deletion strains, locus YLR330W, strain CHS5, active compounds read low 0.989 | S. cerevisiae deletion strains, locus YLR342W, strain FKS1 (second series), active compounds read low 0.975 | S. cerevisiae deletion strains, locus YLR342W, strain FKS1, active compounds read low 0.979 | S. cerevisiae deletion strains, locus YLR357W, strain rsc2, active compounds read low 0.957 | S. cerevisiae deletion strains, locus YLR370C, strain arc18, active compounds read low 0.969 | S. cerevisiae deletion strains, locus YLR371W, strain rom2, active compounds read low 0.974 | S. cerevisiae deletion strains, locus YLR384C, strain iki3, active compounds read low 0.96 | S. cerevisiae deletion strains, locus YLR418C, strain cdc73, active compounds read low 1.01 | S. cerevisiae deletion strains, locus YML016C, strain PPZ1, active compounds read low 0.99 | S. cerevisiae deletion strains, locus YML032C, strain rad52, active compounds read low 0.978 | S. cerevisiae deletion strains, locus YML120C, strain ndi1, active compounds read low 0.964 | S. cerevisiae deletion strains, locus YML124C, strain tub3, active compounds read low 0.991 | S. cerevisiae deletion strains, locus YMR058W, strain fet3, active compounds read low 0.976 | S. cerevisiae deletion strains, locus YMR078C, strain ctf18, active compounds read low 0.981 | S. cerevisiae deletion strains, locus YMR125W, strain sto1, active compounds read low 0.975 | S. cerevisiae deletion strains, locus YMR129W, active compounds read low 0.99 | S. cerevisiae deletion strains, locus YMR205C, strain PFK2, active compounds read low 0.937 | S. cerevisiae deletion strains, locus YMR223W, strain ubp8, active compounds read low 0.973 | S. cerevisiae deletion strains, locus YMR231W, strain pep5, active compounds read low 0.978 | S. cerevisiae deletion strains, locus YMR263W, strain SAP30, active compounds read low 0.997 and 0.98 | S. cerevisiae deletion strains, locus YMR307W, strain GAS1, active compounds read low 0.974 | S. cerevisiae deletion strains, locus YNL067W, strain RPL9B, active compounds read low 0.984 | S. cerevisiae deletion strains, locus YNL071W, strain lat1, active compounds read low 0.983 | S. cerevisiae deletion strains, locus YNL128W, strain TEP1, active compounds read low 1.01 and 1 | S. cerevisiae deletion strains, locus YNL153C, strain GIM3, active compounds read low 1.01 and 0.993 | S. cerevisiae deletion strains, locus YNL175C, strain NOP13, active compounds read low 1.01 | S. cerevisiae deletion strains, locus YNL197C, strain WHI3, active compounds read low 1 | S. cerevisiae deletion strains, locus YNL209W, strain ssb2, active compounds read low 0.981 | S. cerevisiae deletion strains, locus YNL224C, strain SQS1, active compounds read low 0.988 | S. cerevisiae deletion strains, locus YNL233W, strain BNI4, active compounds read low 0.997 | S. cerevisiae deletion strains, locus YNL248C, strain rpa49, active compounds read low 0.977 | S. cerevisiae deletion strains, locus YNL250W, strain rad50, active compounds read low 0.981 | S. cerevisiae deletion strains, locus YNL271C, strain bni1, active compounds read low 0.994 | S. cerevisiae deletion strains, locus YNL298W, strain CLA4, active compounds read low 0.988 | S. cerevisiae deletion strains, locus YNL307C, strain MCK1, active compounds read low 0.989 | S. cerevisiae deletion strains, locus YNL322C, strain KRE1 (second series), active compounds read low 0.956 | S. cerevisiae deletion strains, locus YNL322C, strain KRE1, active compounds read low 1 | S. cerevisiae deletion strains, locus YNR049C, strain mso1, active compounds read low 0.963 | S. cerevisiae deletion strains, locus YNR052C, strain pop2, active compounds read low 0.986 | S. cerevisiae deletion strains, locus YOL006C, strain TOP1, active compounds read low 1.02 | S. cerevisiae deletion strains, locus YOL012C, strain htz1 0.741 | S. cerevisiae deletion strains, locus YOL147C, strain pex11, active compounds read low 0.988 | S. cerevisiae deletion strains, locus YOR001W, strain rrp6, active compounds read low 1.02 | S. cerevisiae deletion strains, locus YOR061W, strain CKA2, active compounds read low 1 | S. cerevisiae deletion strains, locus YOR069W, strain VPS5, active compounds read low 0.995 | S. cerevisiae deletion strains, locus YOR070C, strain gyp1, active compounds read low 0.982 | S. cerevisiae deletion strains, locus YOR080W, strain dia2, active compounds read low 0.968 | S. cerevisiae deletion strains, locus YOR083W, strain WHI5 (second series), active compounds read low 1.01 | S. cerevisiae deletion strains, locus YOR083W, strain WHI5, active compounds read low 0.96 | S. cerevisiae deletion strains, locus YOR106W, strain vam3, active compounds read low 0.931 | S. cerevisiae deletion strains, locus YOR136W, strain idh2, active compounds read low 0.992 | S. cerevisiae deletion strains, locus YOR144C, strain elg1, active compounds read low 0.982 | S. cerevisiae deletion strains, locus YOR184W, strain ser1, active compounds read low 0.962 | S. cerevisiae deletion strains, locus YOR265W, strain rbl2, active compounds read low 0.984 | S. cerevisiae deletion strains, locus YOR270C, strain vph1, active compounds read low 0.924 | S. cerevisiae deletion strains, locus YOR290C, strain snf2, active compounds read low 0.965 | S. cerevisiae deletion strains, locus YOR316C, strain cot1, active compounds read low 0.977 | S. cerevisiae deletion strains, locus YPL051W, strain arl3, active compounds read low 0.987 | S. cerevisiae deletion strains, locus YPL055C, strain LGE1, active compounds read low 1.02 and 0.958 | S. cerevisiae deletion strains, locus YPL078C, strain atp4, active compounds read low 0.971 | S. cerevisiae deletion strains, locus YPL106C, strain sse1, active compounds read low 0.954 | S. cerevisiae deletion strains, locus YPL240C, strain hsp82, active compounds read low 0.993 | S. cerevisiae deletion strains, locus YPL241C, strain CIN2, active compounds read low 0.998 and 0.991 | S. cerevisiae deletion strains, locus YPR119W, strain clb2, active compounds read low 0.995 | S. cerevisiae deletion strains, locus YPR141C, strain kar3, active compounds read low 0.976 | S. cerevisiae deletion strains, locus YPR163C, strain tif3, active compounds read low 0.986 | S. cerevisiae deletion strains, locus YPR167C, strain met16, active compounds read low 0.995 | S. cerevisiae deletion strains, strain wtn01, active compounds read low 0.99 | S. cerevisiae strains, strain wild type, active compounds read low 0.977
